Screening results from PubChem BioAssay.
PHOSPHO1 inh: PHOSPHO1 (human) inhibition; Q8TCT1; recombinant PHOSPHO1, absorbance phosphatase assay; inhibition, % at 13.3 µM; 290,000 tested, 1.1% active; AID 1565; in the data active means inhibition above about 60%
Target sequence (Q8TCT1 whole entry, looked up): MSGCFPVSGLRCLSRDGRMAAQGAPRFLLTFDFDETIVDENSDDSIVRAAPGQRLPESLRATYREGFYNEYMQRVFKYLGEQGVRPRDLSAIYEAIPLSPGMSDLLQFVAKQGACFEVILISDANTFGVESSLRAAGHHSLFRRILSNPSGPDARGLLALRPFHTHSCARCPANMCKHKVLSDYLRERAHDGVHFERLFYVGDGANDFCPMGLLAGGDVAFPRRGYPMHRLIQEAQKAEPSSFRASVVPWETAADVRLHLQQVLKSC
Rpn11 inh: Rpn11 (human) deubiquitinase inhibition; O00487; human 26S proteasome, Ub4-pepOG fluorescence polarization; 20S core pre-blocked with epoxomicin; inhibition, % at 20 µM; 360,000 tested, 0.59% active; AID 588493;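 active means inhibition at 20 µM, scaled to each plate's controls, above about 33%, limit read from the data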
Target sequence (O00487 whole entry, looked up): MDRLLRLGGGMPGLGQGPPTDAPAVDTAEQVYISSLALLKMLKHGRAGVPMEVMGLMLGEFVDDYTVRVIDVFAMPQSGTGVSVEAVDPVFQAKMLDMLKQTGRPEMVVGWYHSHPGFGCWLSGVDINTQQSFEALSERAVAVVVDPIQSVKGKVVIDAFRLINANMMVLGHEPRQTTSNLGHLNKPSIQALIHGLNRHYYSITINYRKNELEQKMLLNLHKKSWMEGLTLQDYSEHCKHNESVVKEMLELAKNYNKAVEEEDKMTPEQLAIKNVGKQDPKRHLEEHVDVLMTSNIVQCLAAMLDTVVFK
CendR NRP1 mod: alters CendR peptide binding to human NRP-1 | inhibition, % at 25 µM | 360,000 tested, 0.85% active | FAM-RPARPAR peptide binding to NRP-1, fluorescence polarization;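 active means inhibition or corrected inhibition above about 18%, plus a signal ratio from 0.5 to 1.5, limit read from the data, passing the limit was not always enough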
TPT1 inh: C. albicans TPT1 enzyme inhibition | recombinant caTPT1, FP RNA substrate dephosphorylation | inhibition, % at 5 µM | 300,000 tested, 0.81% active | AID 1962;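 active means inhibition above the mean of all tested compounds plus 3 SD, set per screening campaign, cut at about 24% in these data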;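 further: plate controls were DMSO alone for no effect and ferristatin control at 100 nM for full effect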
CTSL1 counter: blocks F. hepatica cathepsin L1 in PFM18AAP counter-screen; AID 1906; recombinant F. hepatica cathepsin L1, Z-Leu-Arg-MCA fluorescence; 300,000 tested, 0.49% active; inhibition, % at 5.96 µM;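 active means inhibition above the mean of all tested compounds plus 3 SD, set per screening campaign, cut at about 17% in these data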;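 further: 0% = plate median of test compound wells and 100% = 1 µM Z-Phe-Ala-diazomethylketone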
HNF4A DNA FP: change in binding of human HNF4 alpha to DNA. AID 1224865. activity change, % at 10 µM. P41235. HNF4a-FITC DNA binding, fluorescence polarization, 1 h. 360,000 tested, 0.3% active; in the data active means activity change above about 30%, passing the limit was not always enough
* hit, by the source's call; . = no result shown. In the library only some 3.3% were active in any assay of this set; here they are far more common.

SMILES	PHOSPHO1 inh	Rpn11 inh	CendR NRP1 mod	TPT1 inh	CTSL1 counter	HNF4A DNA FP
NC(=O)C1CCN(C(=O)c2cccc3ccccc23)CC1	.	1	2	-1	-5	0
O=C(CC(c1ccccc1)c1ccccc1)OCn1nnc2ccccc2c1=O	7	-1	-3	-1	0	3
O=[N+]([O-])c1nn(-c2ccccc2)[n+]([O-])c1N1CCN(c2ccccc2F)CC1	-5	10	9	-4	-6	0
COc1cc2c(c(OC)c1OC)-c1c(cc3c(c1OC)OCO3)[C@@H](OC(C)=O)[C@H](C)[C@H](C)C2	26	0	27*	-6	0	0
Cc1oc(=O)c(NC(=O)c2ccccc2)cc1C(=O)c1ccccc1	33	7	-31	-2	35*	-1
O=C(c1ccc(Cl)cc1)c1cnc(Nc2ccccc2Cl)s1	24	-4	-4	2	0	-1
COc1cc2c(cc1OC)C(C(=O)Nc1cc(OC)c(OC)c(OC)c1)C(c1cccnc1)N(C)C2=O (centres undefined)	0	8	-16	0	-5	1
C=CCN1c2ccccc2[C@]23C[C@@H](C(=O)OC)N(C(C)=O)C2=NC(C(=O)OC)=C(C(=O)OC)[C@H]13	-18	-3	-4	1	1	-2
O=C(O)CCCN1C(=O)/C(=C/c2ccncc2)SC1=S	6	7	2	0	-1	-7
CCCC(=O)N1CCC1(C)C(=O)NCc1ccccc1SC (centres undefined)	.	6	9	.	.	7
NC(=S)N/N=C/c1ccc2ccccc2c1	-17	-1	-10	2	4	2
Cc1ccc(S(=O)(=O)N(CCC(=O)Nc2ccc(OC(F)(F)F)cc2)c2ccccc2)cc1	-3	-6	40*	1	1	2
COc1ccc(N2CCN(C(=O)c3cn(C)c(=O)c4c3c3ccccc3n4C)CC2)cc1	11	-2	-7	2	2	-5
CC(C)Cn1cnc2c1c(=O)n(CC(=O)NC(=O)NC(C)(C)C)c(=O)n2Cc1ccccc1	32	-4	18*	-1	3	4
O=[N+]([O-])c1ccc(NS(=O)(=O)c2ccc(Cl)c(Cl)c2)cc1	.	11	-15	.	.	0
Fc1ccc(NC(=S)Nc2cccc3ccccc23)cc1	14	-3	28*	-2	-4	-7
O=C(CSc1nnc(C2COc3ccccc3O2)o1)NC1CCCCC1 (centres undefined)	2	3	-3	-4	2	3
Cc1ccc(NS(=O)(=O)c2cc(C(=O)N3CCOCC3)ccc2C)cc1C	-14	2	5	6	10	-3
O=C(CC1C(=O)NCCN1C(=O)Nc1ccccc1)Nc1ccc(F)cc1 (centres undefined)	20	0	4	1	-2	1
Cn1c(COc2ccc3ccccc3c2)nnc1SCC(=O)O	62*	1	10	-1	-3	-1
CCCCn1c(N)c(N(CCOC)C(=O)c2cc(Cl)nc3ccccc23)c(=O)[nH]c1=O	.	2	8	3	0	2
C[C@@H]1CC[C@H](Cc2ccc(-n3cccc3)cc2)N1C(=O)OC(C)(C)C	.	6	-26	.	.	-3
Cc1cc(NC(=O)CSc2nc3ccccc3c(=O)n2Cc2ccccc2)no1	18	0	8	-3	-1	4
C=CCn1c(COc2ccc(Cl)cc2)nnc1SCc1ccc(C#N)cc1	88*	9	13	1	-2	2
CC(=O)Nc1ncc(Cc2cccc(Cl)c2)s1	60*	-8	-5	-1	2	-1
SMILES	PHOSPHO1 inh	Rpn11 inh	CendR NRP1 mod	TPT1 inh	CTSL1 counter	HNF4A DNA FP
O=C(CCl)Nc1cn(-c2ccccc2)nc1-c1ccccc1	-13	-2	-2	-3	82*	-1
O=C(/C=C/c1ccccc1)NC(NC(=S)Nc1cccc(Cl)c1)C(Cl)(Cl)Cl (centres undefined)	18	0	1	-3	18*	4
CCOc1ccc(N(C)S(=O)(=O)c2ccc(-c3ccc(=O)[nH]n3)s2)cc1	53	9	4	1	40*	17
CCn1c(C)c(C(C)=O)c(N2CCN(c3ccc(F)cc3)CC2)nc1=S	102*	2	-7	-6	0	5
O=C(Nc1cc2c(oc1=O)CCCC2=O)c1cccc(Cl)c1	65*	-5	3	4	5	-2
O=C(Nc1nnc(S(=O)(=O)N2CCCC2)s1)c1ccccc1Br	25	-2	0	-2	81*	0
Cc1n[nH]c(=O)n1-c1ccc(C(C)(C)C)cc1	48	3	21*	-4	-4	3
CCOC(=O)c1cnc(SCC(=O)Nc2sc(C)c(C)c2C#N)nc1N	92*	4	-8	0	0	1
CC(=O)N(CCC(c1ccccc1)c1ccco1)Cc1cccs1 (centres undefined)	-21	-2	-5	-1	22*	0
Cc1ccc(S(=O)(=O)/N=C2/C=C(C3C(=O)CC(C)(C)CC3=O)C(=O)c3ccccc32)cc1	36	10	-4	1	0	8
Cc1cccc(C)c1NC(=O)CSc1nnc(C)n1CC1CCCO1 (centres undefined)	6	0	9	-5	-6	115*
Nc1ncnc2[nH]c(=S)[nH]c12	.	-2	29*	.	.	-2
CC(=O)Oc1ccc(/C=C2/SC(=S)N(Cc3ccccc3)C2=O)cc1	7	35	-40	10	0	50*
Cc1ccc(S(=O)(=O)N2CCCC(C(=O)NC3=NCCS3)C2)cc1 (centres undefined)	7	1	5	-1	-4	1
O=C(CNCc1cccs1)NC12CC3CC(CC(C3)C1)C2	24	0	-1	-2	0	-1
CC(C)[C@H](NC(=O)c1ccccc1Cl)C(=O)OCc1cc(=O)n2cc(Br)ccc2n1	12	2	-2	3	7	-3
O=C1COc2ccc(C(=O)COC(=O)CCc3ccc(S(=O)(=O)N4CCOCC4)cc3)cc2N1	4	-5	35*	-3	-7	1
CC(=O)Nc1ccc(NC(=O)C2CC(=O)N=C(N)S2)cc1 (centres undefined)	-18	2	32*	-4	4	-3
Nc1[nH][nH]c(=O)c1N=Nc1cccc(Cl)c1	1	-5	14	2	5	-2
Cc1cc(C)c(S(=O)(=O)/N=C2\C=C(Nc3ccc(C(=O)O)cc3)C(=O)c3ccccc32)c(C)c1	28	2	23	0	25*	-1
O=C(CN1C(=O)NC2(CCCC2)C1=O)Nc1ccccc1N1CCCC1	24	-2	10	-3	4	-3
CCOC(=O)C1=C(CSc2nc3c(cc2C#N)CN(C)CC3)OC(N)=C(C#N)C1c1ccccc1 (centres undefined)	98*	-24	-13	5	3	-7
Cc1ccccc1CC(=O)Nc1ccc2c(c1)c(=O)n(C)n2-c1cccs1	.	-1	27*	.	.	0
COc1ccc(C2=Nc3ccccc3NC(=O)C2N(C(=O)c2cnc(C)cn2)c2ccc(N3CCOCC3)cc2)cc1 (centres undefined)	.	0	22*	.	.	-2
